# Screening results (PubChem BioAssay)
# BoNT F protease: inhibitors of Botulinum neurotoxin F light chain protease. Multiplex microsphere protease cleavage assay, flow cytometry. inhibition, % at 10 µM. 360,000 compounds, 0.22% hits; in the data active = inhibition above about 35%, passing the limit was not always enough; inconclusive = no clear call, values can overlap the other calls
# Autofluor counter: counter-screen for toxin protease inhibitors: compound fluorescence | compound autofluorescence counterscreen, microsphere flow cytometry; stronger effect = higher value | fluorescence intensity (no concentration beside the values) | 360,000 compounds, 3.1% hits; in the data active = fluorescence intensity above about 16000; inconclusive = no clear call, values can overlap the other calls
# SSB-PriA inh: inhibitors of Klebsiella pneumoniae PriA binding to SSB C-terminal tail. AID 1272365. AlphaScreen SSBct-PriA binding, biotinylated peptide. 430,000 compounds, 0.6% hits. inhibition, % at 33 µM; in the data active = inhibition mostly above about 37%, no sharp cut-off; inactive = mostly below about 20%
# Anthrax LF prot: inhibitors of Bacillus anthracis lethal factor protease; P15917; multiplex microsphere protease cleavage assay, LF; inhibition, % at 10 µM; 360,000 compounds, 0.12% hits
# Target sequence (P15917 whole entry, looked up): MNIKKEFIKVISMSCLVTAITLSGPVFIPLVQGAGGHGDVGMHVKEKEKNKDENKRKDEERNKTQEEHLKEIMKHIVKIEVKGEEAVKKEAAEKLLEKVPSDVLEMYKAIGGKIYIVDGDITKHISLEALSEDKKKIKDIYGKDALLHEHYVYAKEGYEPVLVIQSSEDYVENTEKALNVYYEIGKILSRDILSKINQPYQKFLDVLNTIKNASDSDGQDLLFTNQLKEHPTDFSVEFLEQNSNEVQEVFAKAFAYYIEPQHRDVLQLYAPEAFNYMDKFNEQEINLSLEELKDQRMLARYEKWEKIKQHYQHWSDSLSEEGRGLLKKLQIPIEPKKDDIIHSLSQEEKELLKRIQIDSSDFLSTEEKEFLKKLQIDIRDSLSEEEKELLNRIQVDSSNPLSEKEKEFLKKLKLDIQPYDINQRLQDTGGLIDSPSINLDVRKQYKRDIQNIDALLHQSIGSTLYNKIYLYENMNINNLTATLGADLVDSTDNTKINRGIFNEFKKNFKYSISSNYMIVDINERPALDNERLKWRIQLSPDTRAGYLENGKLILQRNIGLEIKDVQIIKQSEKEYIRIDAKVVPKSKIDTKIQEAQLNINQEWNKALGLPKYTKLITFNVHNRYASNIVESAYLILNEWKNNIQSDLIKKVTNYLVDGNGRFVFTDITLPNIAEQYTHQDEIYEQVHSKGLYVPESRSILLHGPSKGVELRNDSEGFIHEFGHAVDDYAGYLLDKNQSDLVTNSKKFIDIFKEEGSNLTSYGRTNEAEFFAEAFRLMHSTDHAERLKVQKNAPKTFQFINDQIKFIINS
# BoNT A protease: blocks Botulinum neurotoxin A light chain protease. multiplex microsphere protease substrate cleavage, flow cytometry. inhibition, % at 10 µM. 360,000 compounds, 0.17% hits. AID 588499
# A number is an active result; n = inactive; u = inconclusive; x = not tested or not shown. Sampled rows, rich in hits. Any-hit rate of the full collection: about 3.1%. Cut-off read from the data, not from the text of the source, unless noted: active = inhibition above about 30%; inconclusive = no clear call, values can overlap the other calls; inactive = below that.
SMILES,BoNT F protease,Autofluor counter,SSB-PriA inh,Anthrax LF prot,BoNT A protease
O=S(=O)(Nc1ccc(-c2ccc3nnc(-c4ccccn4)n3n2)cc1)c1ccccc1F,x,x,101,x,x
Cc1noc(C)c1C(=O)Nc1c(F)cc(F)cc1Br,n,23289,n,n,n
Cc1ccc(S(=O)(=O)CC(C)N2CCOCC2)c(S(=O)(=O)CC(C)N2CCOCC2)c1 (configuration not stated),n,23181,n,n,n
C=CCn1c(SCC(=O)c2ccccc2)nc2scc(-c3ccco3)c2c1=O,x,x,n,x,x
Cc1cc(C)nc(N2CCCC(C(=O)NCc3cccs3)C2)n1 (configuration not stated),n,21442,n,n,n
N#Cc1cc2c(nc1SCC(=O)Nc1cc(Cl)cc(Cl)c1)C1CCN2CC1,n,20731,n,n,n
Cc1nc(C)c(-c2ccc(=O)n(CCNC(=O)c3c(-c4ccccc4Cl)noc3C)n2)s1,x,x,37,x,x
CCc1ccc(CNC(=O)C2CCCN(c3nnc(C)c4c(C)n(-c5ccccc5)nc34)C2)cc1 (configuration not stated),n,20786,n,n,n
Cc1nc(C)c(C(=O)NCCn2ncc3c(N4CCN(c5ncccn5)CC4)ncnc32)s1,x,x,n,x,x
CCc1ccc(-c2nc(CN3CCC(C(=O)NCCN(CC)c4ccccc4)CC3)c(C)o2)cc1,n,n,n,n,n
CCN1CCN(Cc2ccc(NC(=O)c3cc(NC(=O)c4cncc(-c5cccs5)c4)cc(OC)c3)cc2C(F)(F)F)CC1,n,n,42,n,n
N#Cc1cc(C#N)c(N2CCN(c3ccccn3)CC2)nc1N,n,23218,n,n,n
CCOC(=O)C1CCN(C(=O)c2cc3c(OC)c(OC)c(OC)cc3[nH]2)CC1,n,n,n,n,n
COc1ccc(-n2ccn3c(-c4cccc(F)c4)nnc3c2=O)cc1,x,x,n,x,x
Cc1ccc(S(=O)(=O)Nc2ccccc2C(N)=O)cc1,n,17497,n,n,n
CCOC(=O)C(C)Sc1nc2c(c(-c3cccs3)c1C#N)CCC2 (configuration not stated),n,n,n,n,n
CCOc1ccccc1C(=O)NC1CCN(Cc2nnnn2C2CCCC2)CC1,n,22337,n,n,u
Cc1csc(NC(=O)c2nc(-c3ccccc3)n(-c3ccccc3)n2)n1,n,22922,n,n,n
N=c1n(-c2ccccc2)c(O)cc(=O)n1-c1ccccc1,n,22975,n,n,n
c1ccc(-c2nnc(SCc3nc4ccccc4[nH]3)n2Cc2ccco2)cc1,n,22637,n,n,u
O=C(NCc1cccnc1)c1cccnc1-c1nc2ccccc2s1,n,22730,n,n,n
CCCCOc1ccc(Cl)cc1CSc1n[nH]c(C)n1,n,n,n,n,n
O=C(O)c1cc(N2N=C(C(F)(F)F)/C(=C/C=C/c3ccco3)C2=O)ccc1Cl,n,n,n,n,n
Cn1c(=O)oc2cc(S(=O)(=O)N3CCC4(CC3)OCCO4)ccc21,n,22987,n,n,n
O=C(NCc1cccc(Cl)c1)c1cccnc1,n,18154,n,n,u
SMILES,BoNT F protease,Autofluor counter,SSB-PriA inh,Anthrax LF prot,BoNT A protease
O=C(CCS(=O)(=O)c1ccccc1)NCC[C@H](O)C1CCOCC1,x,x,n,x,x
CSc1cccc(NC(=O)CSc2nc3c(sc(=S)n3-c3ccccc3C)c(=O)[nH]2)c1,x,x,n,x,x
Cc1nnc2n(-c3ccccc3)c(=O)c3c4c(sc3n12)CC(C)CC4 (configuration not stated),n,18626,n,n,n
O=C(Cc1csc(SCc2ccc(Cl)cc2)n1)Nc1ccc2c(c1)OCCO2,x,x,n,x,x
CC(=O)NC(Cc1ccccc1)C(=O)NC1CCN(C(=O)c2cnccn2)CC1 (configuration not stated),n,16732,n,n,u
Cc1nnc(NC(=O)CSc2c(C)cnc3c2c(=O)n(C)c(=O)n3C)s1,x,x,n,x,x
CCc1ccc(-c2nc(CN3CCC(C(=O)NCc4ccc(F)cc4)CC3)c(C)o2)cc1,n,24227,n,n,u
O=C(COc1ccccc1Cl)Nc1nnc(S(=O)(=O)N2CCCC2)s1,n,n,85,n,n
O=C(CC1Nc2ccccc2NC1=O)Nc1cc(Cl)cc(Cl)c1 (configuration not stated),n,22648,n,n,n
CC1(C)C(C=C(Cl)Cl)C1C(=O)N1CCN(c2ccccc2)CC1 (configuration not stated),n,22705,n,n,n
CCOC(=O)c1cn[nH]c1N1C(=O)c2ccc(OC)c(OC)c2C1=O,x,x,n,x,x
CCOc1ccc(S(=O)(=O)Nc2ccc3c(c2)C(=O)N(C)c2cc(C)ccc2O3)cc1F,x,x,n,x,x
CCC(=O)n1nc(-c2ccccc2)nc1SCC(=O)Nc1ccc(C)cc1,n,21542,n,n,n
Cc1cc(NC(=O)c2ccccc2)no1,n,n,n,n,n
O=S(=O)(Cc1ccccc1)N1CCC(c2nc(-c3cccs3)no2)CC1,n,18652,n,n,u
O=C(NCCOc1ccc(F)cc1)C1CCCC1,x,x,n,x,x
COc1ccccc1-c1c(C)nn2c(N)c(-c3ccccc3)cnc12,n,n,n,n,n
Cc1ccccc1NC(=S)NNC(=O)c1ccoc1C,n,24040,n,n,n
CCC1Oc2ccccc2N(CC(=O)Nc2ccccc2OC)C1=O (configuration not stated),n,22225,n,n,u
Cc1ccc(-c2nnc(Nc3ccccc3)c3ccccc23)cc1S(=O)(=O)NCC1CCCO1 (configuration not stated),n,21430,n,n,n
